Experimental data: PubChem BioAssay
Records with an inconclusive call do not appear. Calls of active or inactive are those of the source. Unless noted, no cut-off is given here; in the data, nearly all actives have AC50 up to about 26 µM.

Experiments:
[1] = viability loss in pontine glioma line – cell-based, SU-DIPG-XVII, MIPE5.0, CellTiter-Glo, qHTS, dose response (AID 1347060); settings: CellTiter-Glo ATP luminescence;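 note: cells exposed to compound for 48 hours before viability readout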
[2] = viability loss in pontine glioma line – cell-based, SU-DIPG-XIII, MIPE5.0, CellTiter-Glo, qHTS, dose response (AID 1347064; cut-off not given, nearly all actives have AC50 up to about 23 µM;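 note: cells exposed to compound for 48 hours before the viability read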); settings: CellTiter-Glo ATP luminescence
[3] = viability loss in pontine glioma line – cell-based, SU-DIPG-XXV, MIPE5.0, CellTiter-Glo, qHTS, dose response (AID 1347065); settings: CellTiter-Glo ATP luminescence;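 note: cells exposed to compound for 48 hours before ATP readout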
[4] = JHH-DIPG-1 glioma cell viability, MIPE5.0 library, CellTiter-Glo luminescence, qHTS (AID 1347067); settings: JHH-DIPG-1 glioma viability, CellTiter-Glo ATP luminescence;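 note: cells exposed to compound for 48 hours before readout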
[5] = growth inhibition of DIPG cells – cell-based, MIPE5.0 library, qHTS (AID 1347068; cut-off not given, nearly all actives have IC50 up to about 30 µM;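 note: cells exposed to compound for 48 hours before viability readout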); settings: SU-DIPG-XXV viability
[6] = viability loss with induced miR-34 in A549 – imaging, A549 dox-inducible miR-34, nuclei and caspase counts, primary screen (AID 1347080;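 active = compounds whose cell count with miR-34 switched on is under 0.7 times the count with it off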); settings: A549 miR-34 inducible, Hoechst nuclei count, 48 h
[7] = MELAS cybrid and Rieske KO viability enhancers – cell-based, MELAS cybrids, Rieske KO mouse fibroblasts, CellTiter-Glo, primary screen (AID 1508586;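 active = mean z-score across replicates of 1.96 or higher in either the MELAS or the Rieske mutant cell line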;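 note: z relative to plate mean and SD of compound and empty wells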); settings: low glucose
[8] = stronger effect = lower value, cell number ratio, induced over uninduced
[9] = measured here: relative caspase fold change +Dox/-Dox
[10] = measured here: total cells with miR-34 induction, stronger effect = lower value
[11] = measured here: total cells without miR-34 induction
[12] = MELAS cybrid survival, CellTiter-Glo 48 h, stronger effect = higher value
[13] = Rieske KO mouse fibroblast survival, CellTiter-Glo 72 h

Row | Structure (SMILES) | AC50 [1] | AC50 [2] | AC50 [3] | AC50 [4] | IC50 [5] | fold change [6, 8] | fold change [6, 9] | cell count [6, 10] | cell count [6, 11] | z-score [7, 12] | z-score [7, 13]
1 | C=CC(=O)Nc1cccc(Nc2nc(Nc3ccc(N4CCN(C(C)=O)CC4)cc3OC)ncc2C(F)(F)F)c1 | 1.48 µM (active) | 1.66 µM (active) | 0.742 µM (active) | 1.86 µM (active) | 1.32 µM (active) | 0.925 (inactive) | 0.348 | 2040 | 2210 | -0.595 (inactive) | 1.83
2 | C=CC(=O)Nc1cccc(Nc2nc(Nc3ccc(OCCOC)cc3)ncc2F)c1 | 2.35 µM (active) | 1.66 µM (active) | 2.09 µM (active) | 3.72 µM (active) | 3.32 µM (active) | 0.943 (inactive) | 0.349 | 1800 | 1910 | 2.91 (active) | -0.365
3 | CCN1CCN(Cc2ccc(Nc3ncc(F)c(-c4cc(F)c5nc(C)n(C(C)C)c5c4)n3)nc2)CC1 | 5.9 µM (active) | 7.42 µM (active) | 6.61 µM (active) | 8.33 µM (active) | 23.5 µM (active) | 0.908 (inactive) | 0.558 | 2650 | 2920 | 5.9 (active) | -5.11
4 | C=CC(=O)Nc1ccc2ncnc(Nc3cccc(Br)c3)c2c1 | 10.5 µM (active) | 18.6 µM (active) | 9.34 µM (active) | 13.2 µM (active) | 4.68 µM (active) | 0.91 (inactive) | 0.865 | 3490 | 3830 | -0.254 (inactive) | -0.0488
